As a reminder, the inhibition is the change of the read-out against control, counted positive when it falls.

In all, about 310,000 compounds went through this assay and about 1,200 (0.39%) were called active. No rule for the calls is given here. Only a sample is shown. Measured potencies and affinities stand elsewhere.

Data on 62 molecules can be found in PubChem BioAssay AID1903 (Southern Research Specialized Biocontainment Screening …, 2009).

The target of this experiment is Large T antigen (Simian virus 40) (UniProt P03070). Nature of the experiment: SV40 large T antigen inhibitors, biochemical (AID 1903). As to conditions: SV40 large T antigen ATPase/helicase inhibition assay; at 20 µM; active compounds read high.
Large T antigen (Simian virus 40), sequence (P03070 whole entry, looked up): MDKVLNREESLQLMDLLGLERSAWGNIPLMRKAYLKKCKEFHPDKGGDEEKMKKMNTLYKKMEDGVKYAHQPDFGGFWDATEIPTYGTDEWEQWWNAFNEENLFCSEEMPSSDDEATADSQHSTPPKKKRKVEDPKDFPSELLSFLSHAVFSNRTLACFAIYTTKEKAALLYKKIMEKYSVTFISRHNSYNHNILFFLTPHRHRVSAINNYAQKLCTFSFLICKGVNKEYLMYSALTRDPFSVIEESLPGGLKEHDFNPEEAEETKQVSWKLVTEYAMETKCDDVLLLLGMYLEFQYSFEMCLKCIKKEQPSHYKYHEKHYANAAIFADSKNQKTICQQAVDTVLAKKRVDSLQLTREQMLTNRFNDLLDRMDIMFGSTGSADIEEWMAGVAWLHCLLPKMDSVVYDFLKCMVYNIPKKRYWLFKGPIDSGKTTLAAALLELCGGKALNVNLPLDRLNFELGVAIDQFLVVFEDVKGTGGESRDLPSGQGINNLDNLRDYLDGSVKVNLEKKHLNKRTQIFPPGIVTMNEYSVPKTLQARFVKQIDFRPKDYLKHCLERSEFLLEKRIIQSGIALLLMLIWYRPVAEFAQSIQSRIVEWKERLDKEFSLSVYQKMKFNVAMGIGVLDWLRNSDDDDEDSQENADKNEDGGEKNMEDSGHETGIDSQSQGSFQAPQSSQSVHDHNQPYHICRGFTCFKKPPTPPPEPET
Turning to `O=C1Nc2ccc(Br)cc2C1(O)c1ccc(F)cc1` (configuration not stated), the inhibition is 5.56% (inactive).
Take `COc1ccc(F)cc1C(=O)C1CCCN(Cc2c(C)n(C)n(-c3ccccc3)c2=O)C1` (configuration not stated): the inhibition is 25.2% (inactive).
With `COc1ccc(C(=O)NC2CCCCC2)cc1S(=O)(=O)N1CCOCC1`, the inhibition is 1.05% (inactive).
The result for `CC(OC(=O)c1cccc(Cl)c1)C(=O)NC1CCCCC1C` (configuration not stated) reads 27.1% (inactive); that for `Nc1nnc(SCC(=O)N2CCCCC2)s1`, -7.45% (inactive); that for `COc1ccc(-n2nc3cc(C)c(N)cc3n2)cc1Cl`, -6.4% (inactive).
As to `O=C(CN(Cc1ccccc1)C(=O)c1csnn1)NCc1ccccc1`, the inhibition is 7.5% (inactive).
In the case of `Cc1nc2ccc(NC(=O)c3ccc([N+](=O)[O-])cc3[N+](=O)[O-])cc2s1`, the inhibition is 8.68% (inactive).
Turning to `Cc1nc2ccc(NC(=O)c3ccc(Cl)c([N+](=O)[O-])c3)cc2s1`, the inhibition is 6.3% (inactive).
Regarding `CCOc1ccc(C(Nc2cccnc2)c2cc(Cl)c3cccnc3c2O)cc1` (configuration not stated), the inhibition was 15.7% (inactive).
For `COc1ccccc1C(NC(C)=O)c1cc(Cl)c2cccnc2c1O` (configuration not stated), the inhibition was 3.72% (inactive).
Then `CCOC(=O)C1(Cc2ccccc2C)CCCN(S(=O)(=O)CC)C1` (configuration not stated), with 6.84% (inactive).
The result for `Cc1cc(C)c(S(=O)(=O)Nc2ccc(O)cc2)c(C)c1` reads 29.1% (inactive); that for `Cc1cc(C)c(S(=O)(=O)Nc2ccc(O)cc2)cc1C`, 48.1% (inactive); that for `Cc1ccc(C)c(S(=O)(=O)Nc2ccc(C(N)=O)cc2)c1`, 20.6% (inactive).
As for `Cc1cc(C)c(C)c(S(=O)(=O)Nc2ccc(O)cc2)c1C`, the inhibition was 30.2% (inactive).
For `COCCOc1cc(N(CC(=O)N(C)C)S(=O)(=O)c2ccccc2)c(Cl)cc1Cl`, the inhibition is -5.2% (inactive).
For the molecule `Cc1cc(C)c2c(=O)[nH]n(C3CCOC(C)(C)C3)c2n1` (configuration not stated), the inhibition is 13.4% (inactive).
In the case of `O=C(Nc1ccccc1C(=O)Nc1nnc(C(F)(F)F)s1)c1ccccc1Cl`, the inhibition is 10.1% (inactive).
Regarding `CNC(=O)c1cc(S(=O)(=O)NCc2ccncc2)ccc1OC`, the inhibition is 11.8% (inactive).
Consider `COc1ccccc1S(=O)(=O)CC(O)COc1ccc(F)cc1Cl` (configuration not stated), for which the inhibition was 4.29% (inactive).
Regarding `COc1ccc(/C=C/C(=O)C2CC2)cc1COc1c(C)cccc1C`, the inhibition is 7.52% (inactive).
Regarding `COC(=O)CC1SC(=O)NC1=Nc1ccc(C)cc1` (configuration not stated), the inhibition is 0.63% (inactive).
For `COC(=O)CC1SC(=O)NC1=Nc1ccc(OC)cc1` (configuration not stated), the inhibition was 3.46% (inactive).
In the case of `Cc1cc(S(=O)(=O)NCc2ccccc2)ccc1OCC(=O)NCc1cccnc1`, the inhibition is 8.52% (inactive).
Then `O=C(COc1ccccc1Br)Nc1ccc2c(c1)OCCCO2`, with 8.78% (inactive); and `CCOc1ccc(N2C(=O)CC(Sc3n[nH]c(-c4ccccc4)n3)C2=O)cc1` (configuration not stated), with 33.8% (inactive).
As to `COc1ccc(N2C(=O)CC(Sc3n[nH]c(-c4ccc(C)cc4)n3)C2=O)cc1` (configuration not stated), the inhibition is 28.9% (inactive).
Turning to `Cc1nc2ccccc2n1CC(=O)NCCN1CCOCC1`, the inhibition was 21.1% (inactive).
Consider `CCCCn1c(N)c(N(CCOC)C(=O)COC(=O)CSc2cc(C)c3ccccc3n2)c(=O)[nH]c1=O`, for which the inhibition was 11.3% (inactive).
As to `Oc1ccccc1Nc1nc(NCC2CCCO2)c2ccccc2n1` (configuration not stated), the inhibition is 31.9% (inactive).
For `OCCNc1nc(Nc2ccccc2)nc2ccccc12`, the inhibition is 1.4% (inactive).
The result for `c1ccc(Nc2nc(NCC3CCCO3)c3ccccc3n2)cc1` (configuration not stated) reads 5.53% (inactive); that for `OCCNc1nc(Nc2ccc(Br)cc2)nc2ccccc12`, 2.29% (inactive); that for `CC(C)CSc1nc2ccccc2[nH]1`, 4.9% (inactive).
As to `CC(NC(=O)c1cccnc1)C(=O)N1CCCCC1` (configuration not stated), the inhibition was 11.9% (inactive).
As to `CC1CC1c1ccc(/C=C(\C#N)C(=O)Nc2ccccc2Cl)o1` (configuration not stated), the inhibition was 19.3% (inactive).
For `O=C(Cn1c(O)c(/C=C2\C=Nc3ccc(Br)cc32)sc1=O)N1CCCC1`, the inhibition was 2.37% (inactive).
With `O=C(Nc1ccccc1F)c1ccc(CN2CCc3ccccc3C2)cc1`, the inhibition is -1.04% (inactive).
In the case of `CC(C)c1cccc(C(C)C)c1NC(=O)CN1C(=O)NC2(CCCC2)C1=O`, the inhibition is 1.52% (inactive).
The result for `c1cc(C(c2nnnn2C2CCCC2)N2CCOCC2)ccn1` (configuration not stated) reads 4.22% (inactive); that for `CC(C)(C)n1nnnc1C(c1cccnc1)N1CCN(c2ccccc2)CC1` (configuration not stated), 3.3% (inactive).
Then `c1ccc(C(c2ccccc2)N2CCN(C(c3ccccn3)c3nnnn3C3CCCC3)CC2)cc1` (configuration not stated), with -0.29% (inactive); and `c1ccc(C(c2nnnn2C2CCCC2)N2CCN(c3ccccc3)CC2)cc1` (configuration not stated), with 11.2% (inactive).
In the case of `CCC(C)(C)n1nnnc1C(c1ccc2ncccc2c1)N1CCN(c2nc3ccccc3s2)CC1` (configuration not stated), the inhibition was 9.88% (inactive).
With `CCC(C)(C)n1nnnc1C(c1ccc2ncccc2c1)N1CCCCCC1` (configuration not stated), the inhibition is 3.78% (inactive).
For the molecule `CC(C)(C)n1nnnc1C(c1ccncc1)N1CCCCCC1` (configuration not stated), the inhibition was 17.8% (inactive).
Consider `c1ccc(C(c2nnnn2C2CCCC2)N2CCCCCC2)nc1` (configuration not stated), for which the inhibition is 4.88% (inactive).
In the case of `Cc1nn(CC(=O)N/N=C/c2cccs2)c(C)c1[N+](=O)[O-]`, the inhibition is 11.7% (inactive).
Turning to `O=C(Nc1ccc(N2CCN(C(=O)c3ccccc3F)CC2)cc1)c1ncn[nH]1`, the inhibition was 8.25% (inactive).
Consider `Cc1ccc2nc(Cl)c(/C=N/NC(=O)CN3CCOCC3)cc2c1`, for which the inhibition is 11.5% (inactive).
Regarding `COc1ccc(C(Nc2ccccn2)c2c(NC(=O)c3ccco3)sc(C)c2C)cc1` (configuration not stated), the inhibition is 14.4% (inactive).
Regarding `Cc1cc(C)n(CC(=O)NC2CCCc3c2cnn3-c2ccc(C)c(C)c2)n1` (configuration not stated), the inhibition is 2.04% (inactive).
Regarding `CC(C)C(CCN1C(=O)c2ccccc2C1=O)c1ccco1` (configuration not stated), the inhibition was 16.2% (inactive).
Consider `CCCN(C(=O)CCSc1ccc(F)cc1)c1c(N)n(Cc2ccccc2)c(=O)[nH]c1=O`, for which the inhibition is 5.85% (inactive).
As to `CCCCCCC(=O)Nc1nnc(CC)s1`, the inhibition is 4.74% (inactive).
In the case of `COc1ccc(CC(=O)N/N=C/c2sccc2C)cc1`, the inhibition was 4.71% (inactive).
For the molecule `O=C(Nc1cccc2ccccc12)N1CC=CCC1`, the inhibition was 5.64% (inactive).
For `CCOc1ccc(C(=O)NC(=S)Nc2ncccc2C)cc1[N+](=O)[O-]`, the inhibition was 5.78% (inactive).
Take `COc1ccc(-c2noc(N3CCCC(C(=O)Nc4ccc(F)cc4F)C3)n2)cc1` (configuration not stated): the inhibition is 5.72% (inactive).
Then `O=C1N/C(=C/c2ccc(Br)s2)C(=O)N1c1ccccc1`, with 8.81% (inactive).
`CC1=NN(c2ccc(C)cc2)C(=O)/C1=C\c1ccc(Br)s1`: the inhibition is -1.11% (inactive).
